Source: PubChem BioAssay (NCATS)
This is one part of the list. Inconclusive results are not listed. Values without a mark were called inactive. The source made the active and inactive calls. The call rests on the fitted dose curve; in most records, active means well fitted inhibition curve with a large enough effect; inconclusive means small, poorly fitted or top-dose-only effect; inactive means flat fitted curve, though single readings scatter.

Tests used:
[1] = target: Fructose-bisphosphate aldolase (Giardia intestinalis (strain ATCC 50803 / WB clone C6)) (UniProt A8B2U2); assay: qHTS Assay for Inhibitors of Fructose-1,6-bisphosphate Aldolase from Giardia Lamblia: Primary screen confirmation (AID 2787);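 further: aldolase product measured through coupled diaphorase step turning resazurin into fluorescent resorufin; series mostly up to about 58 µM; nearly all actives have a fitted effect of over 45% in size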
Procedure, shortened: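 Confirmation of primary hits by qHTS up to 57.5 uM final compound. Enzyme at 40 nM with 30 uM ZnCl2, 10 min RT pre-incubation, then substrate/coupling/resorufin-forming detection mix for 20 min before fluorescence read at 525/598 nm.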

[2] = qHTS Assay for Inhibitors of Fructose-1,6-bisphosphate Aldolase from Giardia Lamblia: Coupling assay counterscreen confirmation (AID 2795); further: nearly all actives have a fitted effect of over 55% in size
Procedure, shortened: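 Primary-screen hits were tested against the coupling system alone (GAPDH-based, glyceraldehyde-3-phosphate), without aldolase. Compounds at up to 57.5 uM final were preincubated 10 min at RT with coupling enzymes, then substrate/detection mix (AmpLite Red) was added for 20 min at RT; fluorescence read at 525/598 nm.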

[3] = target: Fructose-bisphosphate aldolase A (Oryctolagus cuniculus) (UniProt P00883); assay: qHTS Assay for Inhibitors of Fructose-1,6-bisphosphate Aldolase from Giardia Lamblia: Rabbit FBPA Selectivity (AID 2794); further: nearly all actives have a fitted effect of over 60% in size
Procedure, shortened: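 Glyceraldehyde-3-phosphate-coupled detection measures rabbit Class I aldolase turnover via AmpLite Red fluorescence. Compounds (final up to 57.5 uM) preincubated 10 min; signal read 20 min post-substrate at RT.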

Sequence of Fructose-bisphosphate aldolase (Giardia intestinalis (strain ATCC 50803 / WB clone C6)) (A8B2U2 whole entry, looked up): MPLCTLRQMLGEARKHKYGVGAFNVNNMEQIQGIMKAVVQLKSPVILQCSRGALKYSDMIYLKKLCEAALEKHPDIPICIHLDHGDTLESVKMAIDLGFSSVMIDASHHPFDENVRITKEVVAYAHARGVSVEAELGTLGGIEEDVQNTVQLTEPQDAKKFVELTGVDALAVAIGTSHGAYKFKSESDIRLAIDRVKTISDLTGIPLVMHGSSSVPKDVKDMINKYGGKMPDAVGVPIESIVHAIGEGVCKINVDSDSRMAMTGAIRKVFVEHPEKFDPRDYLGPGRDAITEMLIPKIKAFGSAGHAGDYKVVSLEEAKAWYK
Sequence of Fructose-bisphosphate aldolase A (Oryctolagus cuniculus) (P00883 whole entry, looked up): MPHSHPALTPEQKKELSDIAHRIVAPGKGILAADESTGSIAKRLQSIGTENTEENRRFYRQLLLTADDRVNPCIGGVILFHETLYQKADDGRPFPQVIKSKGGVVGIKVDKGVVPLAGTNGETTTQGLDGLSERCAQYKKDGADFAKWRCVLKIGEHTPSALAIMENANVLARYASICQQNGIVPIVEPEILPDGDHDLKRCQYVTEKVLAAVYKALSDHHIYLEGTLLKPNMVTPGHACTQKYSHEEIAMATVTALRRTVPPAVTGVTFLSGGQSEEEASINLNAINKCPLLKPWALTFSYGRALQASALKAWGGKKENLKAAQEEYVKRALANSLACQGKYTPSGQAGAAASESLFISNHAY

| Structure (SMILES) | outcome [1] | outcome [2] | outcome [3] |
| --- | --- | --- | --- |
| CNC(=S)N/N=C/c1ccc(N2CCOCC2)s1 | inactive | inactive | – |
| Cc1cnc(NC(=O)c2ccccn2)s1 | – | – | inactive |
